Experimental data from the supplement of paper PMC6555819.

Key:
Assay in all cases: PBM binding z-score (relative to random genomic background probes); higher = stronger binding; sequences stand for … in GC…GCGATTGACAGCGTAGAATGAAGG
[1] = tested on: RARb homodimer (NR concentration 270 nM)
Outline: (§1)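 Binding buffer was PBS pH 7.4 with 2% milk, 0.02% Triton X-100, 1 mM DTT, 0.2 mg/mL BSA and 0.4 mg/ml salmon testes DNA. In it, ligand-free nuclear receptor dimers were incubated 1 h on custom Agilent 4×180K protein-binding microarrays carrying double-stranded probes. Antibodies against each partner (one per run) detected binding, and z-scores were calculated against random background probes after regression normalization of scanned fluorescence.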

[2] = tested on: RARg:RXRa (NR concentration 270 nM, RXRa partner concentration 90 nM)
Outline: as §1

[3] = tested on: RARg homodimer (NR concentration 270 nM)
Outline: as §1

[4] = tested on: RXRa DBDmut IVT, anti-RXR (DBD mutation: RXRa K156A/R161A, NR concentration 90 nM)
Outline: as §1

[5] = tested on: RXRa homodimer (NR concentration 180 nM)
Outline: as §1

[6] = tested on: THRa:RXRa (NR concentration 90 nM, RXRa partner concentration 90 nM)
Outline: as §1

[7] = tested on: THRa homodimer (NR concentration 90 nM)
Outline: as §1

[8] = tested on: VDR:RXRa (NR concentration 270 nM, RXRa partner concentration 90 nM)
Outline: as §1

[9] = tested on: VDR homodimer (NR concentration 270 nM)
Outline: as §1

| Sequence | PBM binding z-score [1] | PBM binding z-score [2] | PBM binding z-score [3] | PBM binding z-score [4] | PBM binding z-score [5] | PBM binding z-score [6] | PBM binding z-score [7] | PBM binding z-score [8] | PBM binding z-score [9] |
| --- | --- | --- | --- | --- | --- | --- | --- | --- | --- |
| TAGCCTAGGTCAGATCGGGCTAGTATACGCTATA | 1.59 | 2.48 | 3.26 | -0.66 | 1.34 | 3.37 | -0.538 | 0.302 | -0.698 |
| CGTCCAAGGTGATAGGAGGTCAGTGAAGACAGAT | 3.59 | 2.56 | 2.86 | 0.227 | 1.88 | 4.34 | 1.51 | 3.08 | 0.846 |
| ATCTCTAGGTAACGATAGTTCAGTGAATGCAAAT | 0.983 | 0.601 | 0.702 | -0.137 | 0.128 | 0.928 | 0.354 | 0.643 | 0.517 |
| GGAATGAGGGCAAAGTTGATAGCATCTGTCGACG | 1.42 | 2.19 | 1.83 | 2.73 | 2.31 | 1.89 | 0.391 | 1.82 | 1.75 |
| CCGCCTGGGGCATAAGGTTACCATAAGCCAGCCC | 1.94 | 1.82 | 1.11 | -0.905 | 1.07 | 1.99 | 1.33 | 0.151 | -0.126 |
| AGAACGAGGGCACGCTGAGGTGATAGCAGAGTAG | 1.66 | 2.8 | 2.65 | 1.51 | 1.77 | 3.45 | 1.21 | 1.78 | 1.04 |
| ATATGTAGGTTACATCCGGGTCATACAGGCTATG | 2.77 | 3.85 | 2.26 | 0.757 | 3.05 | 4.01 | 2.3 | 4.02 | 2.26 |
| TCATATAGGTAAAGGGGAAAGTCGAACGATATGA | 0.241 | 0.707 | 0.688 | 1.39 | 1.21 | 0.241 | -0.0232 | 0.735 | -0.173 |
| AGTCAGAGTTCAGGACGAGGTAACGTAAAGCACG | 2.72 | 4.62 | 4.28 | 3.5 | 3.59 | 3.79 | 1.53 | 3.77 | 3.75 |
| CCTTACGGGTCACTGACAGGATATAGCATTTGGA | 2.9 | 4.97 | 4.62 | 1.76 | 5.05 | 2.62 | 0.268 | 3.36 | 0.961 |
| GTACCAAGGTGAATAGATCGTTGATGAGTAGGCG | 0.231 | 0.664 | 0.719 | -0.335 | 0.634 | 1.03 | 0.372 | -0.155 | -0.106 |
| ACTAGTTGGTCAGCTGAGGTCCCACACAATTCGG | 0.808 | 0.425 | 0.578 | 0.281 | 0.206 | 2.75 | 0.564 | -0.0724 | -0.00436 |
| AATACAGGGTCATCGTAGGCCAGAATACGCACAG | 3.68 | 5.69 | 5.13 | 3.5 | 6.42 | 4.4 | 1.5 | 5.15 | 3.25 |
| AGAACGAGGGCACACTGAGTTGATAGCAGAGTAG | 1.02 | 1.64 | 1.91 | 2.1 | 1.24 | 1.72 | 0.167 | 2.15 | 1.78 |
| TCTCTTAGTTGAAGGGCAACCGACGAGTCCGTTT | 1.22 | 0.587 | 0.371 | 1.52 | 0.71 | 0.283 | 0.0407 | 0.951 | 1.24 |
| CCTACTGGGCCATCAGGTCAGTGATATCAACGTT | 2.46 | 1.18 | 1.57 | -0.413 | 0.552 | 2.19 | 1.78 | 0.21 | 0.319 |
